Shown are actives, neighbours in structure and some others; about 2.4% of the full set was active somewhere.
Mcl1-Bid inh: Mcl-1/Bid interaction inhibition; Q07820; TR-FRET Mcl-1/Bid-Dy647 peptide binding, 1536-well; actives 0.97% (n = 220,000); inhibition, % at 21.7 µM;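 active = compounds that cut the binding signal by more than half at the single screening dose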;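 also: His-tagged Mcl-1 with europium anti-His antibody binding Bid BH3 peptide; 0% = Mcl-1 plus peptide wells and 100% = peptide-only wells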
Target sequence (Q07820 whole entry, looked up): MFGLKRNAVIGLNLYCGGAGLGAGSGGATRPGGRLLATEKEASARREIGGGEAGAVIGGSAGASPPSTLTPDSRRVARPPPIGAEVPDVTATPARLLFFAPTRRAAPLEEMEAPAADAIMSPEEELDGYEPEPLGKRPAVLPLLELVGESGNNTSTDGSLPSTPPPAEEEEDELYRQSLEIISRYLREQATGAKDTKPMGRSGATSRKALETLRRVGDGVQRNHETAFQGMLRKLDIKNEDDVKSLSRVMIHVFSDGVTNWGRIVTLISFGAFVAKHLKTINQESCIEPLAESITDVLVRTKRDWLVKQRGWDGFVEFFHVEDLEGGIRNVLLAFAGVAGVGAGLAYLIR
Mcl-1 Bim block: inhibitors of Bim-Mcl-1 interaction, human; inhibition, % at 10 µM; Q07820; Bead-based flow cytometry, Bim peptide-Mcl-1 binding; actives 0.1% (n = 190,000); in the data active = inhibition above about 40%;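 also: 0% = no compound tracer wells and 100% = peptide blocker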
TNF death inh: inhibitors of TNF-alpha induced necroptosis in Jurkat FADD-/- cells | activation (protection from cell death), % at 10 µM | actives 0.068% (n = 220,000) | AID 463075 | Jurkat FADD-/- TNF necroptosis rescue, ATP luminescence, 24 h; 0 = TNF only, 100 = no-TNF cells;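 active = activation, meaning protection from cell death, of at least 50% relative to plate controls; inactive = activation below 50%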;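 also: necroptosis triggered by 40 ng/mL TNF-alpha added together with compound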
L929 necroptosis: blocks zVAD induced death of L929 cells. L929 zVAD necroptosis rescue, ATP luminescence, 24 h; with zVAD 60 µM. viability rescue, % at 10 µM. actives 0.38% (n = 220,000). AID 1377;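 active = activation, scaled between plate controls, above about 75%, limit read from the data; inactive = activation under that limit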;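 also: 0% = zVAD with DMSO and 100% = DMSO alone without zVAD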
Mcl1-Noxa inh: Mcl-1/Noxa interaction inhibition | TR-FRET Mcl-1/Noxa peptide binding, 2 h | inhibition, % at 21.7 µM | actives 1.5% (n = 220,000);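 active = compounds that cut the protein-peptide binding signal by more than 50% relative to plate controls in a single-dose test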;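 also: His-tagged Mcl-1 with rhodamine Noxa BH3 peptide and terbium anti-His antibody; 0% = Mcl-1 plus Noxa peptide wells and 100% = peptide-only wells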
MCL1-BIM inh: disrupts human MCL1 binding to BIM-BH3 peptide; GST-MCL1 / FITC-Bim-BH3 fluorescence polarization; Q07820; actives 0.68% (n = 320,000); AID 2057; inhibition, % at 10.9 µM;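 active = inhibition above the mean inhibition of all tested compounds plus 3 SD, set per campaign, cut at about 40% in these data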;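 also: 0% = DMSO wells and 100% = unlabeled Bim-BH3 peptide control; higher means more loss of mP so more displacement of Bim peptide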
Bcl-xL conf: Bcl-xL (human) inhibition, MCL1 counter-screen confirmation; actives 54% (n = 1,700); inhibition, % at 10.9 µM; AID 2166; GST-Bcl-xL / FITC-Bim BH3 peptide FP binding; shares compounds with MCL1-BIM inh;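 active = inhibition above a cutoff equal to the mean inhibition of all tested compounds plus 3 SD, cut at about 30% in these data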;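 also: 0% = DMSO wells and 100% = unlabeled Bim BH3 control peptide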
Target sequence (Q07817 whole entry, looked up): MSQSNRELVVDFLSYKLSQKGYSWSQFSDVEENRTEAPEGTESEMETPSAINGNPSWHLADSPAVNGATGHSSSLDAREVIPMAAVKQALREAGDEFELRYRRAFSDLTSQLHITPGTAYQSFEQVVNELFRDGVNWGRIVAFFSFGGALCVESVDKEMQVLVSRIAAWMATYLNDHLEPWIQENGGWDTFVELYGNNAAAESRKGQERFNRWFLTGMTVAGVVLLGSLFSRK
MCL1 inh confirm: MCL1-BIM-BH3 interaction inhibition, confirmation; shares compounds with MCL1-BIM inh; inhibition, % at 10.9 µM; GST-MCL1 / FITC-Bim-BH3 fluorescence polarization; AID 2168; actives 61% (n = 1,700);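 active = inhibition above the average of all tested compounds plus 3 SD, cut at about 40% in these data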;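 also: 0% = DMSO wells and 100% = unlabeled Bim-BH3 control peptide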
Starred values were filed as active, the others as inactive; / = not tested or not shown; + = active, no number.

SMILES | Mcl1-Bid inh | Mcl-1 Bim block | TNF death inh | L929 necroptosis | Mcl1-Noxa inh | MCL1-BIM inh | Bcl-xL conf | MCL1 inh confirm
O=C(COC(=O)C12CC3CC(CC(C3)C1)C2)Nc1ccc2[nH]c(=O)[nH]c2c1 | / | / | / | / | / | -0.6 | / | /
O=CNn1cnc2c(oc3nc(-c4ccccc4)cc(-c4ccco4)c32)c1=O | -28.6 | 4.0 | 0.4 | 0.6 | 39.9 | 1.1 | / | /
COc1cc(OC)c(OC)cc1CNC(=O)c1cc(=O)[nH]c2ccccc12 | / | / | / | / | / | -14.8 | / | /
O=C(/C=C/c1ccco1)N(c1ccccn1)c1ccccn1 | -66.5 | 3.0 | 0.5 | 1.7 | 61.6* | 56.5* | 22.2 | 52.7*
COc1ccc(C(=O)OCC(=O)Nc2ncc([N+](=O)[O-])s2)cc1OC | / | / | / | / | / | 73.8* | 28.0 | 57.6*
Cn1cc(CN2CCC(C(=O)Nc3cccc(-c4cccc(F)c4)c3)CC2)cn1 | / | / | / | / | / | 81.8* | 7.8 | 13.0
Cn1nc(-c2ccc(Cl)cc2)nc2c(=O)n(C)c(=O)nc1-2 | 0.7 | -3.0 | -7.3 | 0.1 | 4.1 | 95.8* | 94.3* | 120.6*
CC(C)OC(=O)c1c2c(n3ccccc13)C(=O)c1ccccc1C2=O | -5.9 | 8.0 | -5.1 | 1.0 | -3.6 | 122.2* | 135.8* | 151.2*
CCCCn1c(N)c(N(CC(C)C)C(=O)COC(=O)Cc2cccc(OC)c2)c(=O)[nH]c1=O | / | / | / | / | / | -4.6 | / | /
COC(=O)C(C)(C)ONC(=O)Nc1ccccc1[N+](=O)[O-] | -20.1 | 0.0 | 0.6 | 0.0 | -7.7 | -1.9 | / | /
NNC(=O)c1cc(O)c(O)c(O)c1 | -83.2 | 8.0 | -0.2 | 0.5 | 73.0* | 54.1* | 34.4* | 46.2*
CCn1c(CSc2nnc3ccccn23)nc2cc(C(=O)O)ccc21 | -14.2 | 0.0 | -1.8 | 0.1 | 23.1 | 110.4* | 64.3* | 86.0*
CCN(CC)c1ccc2cc(NC(=O)CCC(=O)O)c(=O)oc2c1 | -28.3 | 0.0 | 2.2 | 0.5 | 1.2 | 113.3* | 106.2* | 118.3*
O=C(NC(=S)Nc1ccc2[nH]c(=O)[nH]c2c1)c1ccccc1F | / | / | / | / | / | 4.2 | / | /
COCCN(CCOC)Cc1c(O)ccc2c1O/C(=C\c1ccco1)C2=O | / | / | / | / | / | 109.7* | 106.7* | 117.6*
Cc1ccc(S(=O)(=O)C2CS(=O)(=O)CC2O)cc1 (stereo not given) | -2.5 | -2.0 | 0.6 | 0.3 | -9.6 | -6.4 | / | /
COc1ccc(NC(=O)Nc2nccs2)cc1 | -32.9 | 0.0 | -3.1 | 22.3 | 5.8 | 3.8 | / | /
CCOC(=O)c1cc(-c2ccc(/C=C3/C(=O)NC(=O)C(C#N)=C3C)o2)ccc1Cl | 93.0* | 2.0 | -12.9 | 1.1 | 102.3* | 121.0* | 104.6* | 149.8*
CC1Cc2cc(/C=C3/SC(=S)NC3=O)ccc2O1 (stereo not given) | -44.6 | / | 2.3 | 0.6 | 12.5 | 1.7 | / | /
C=CCn1c(=O)[nH]c2nc3cc(N=CN(C)C)c(C)cc3nc2c1=O | -13.2 | / | 2.4 | -0.8 | -173.8 | + | 185.6* | +
COc1ccc2ccc3c(c2c1)N=CC1(O3)N(C)c2ccccc2C1(C)C (stereo not given) | -28.0 | -4.0 | -4.8 | 1.2 | 43.8 | 53.6* | 62.5* | 83.3*
O=C(O)c1ccc2c(c1)[C@@H]1C=CC[C@@H]1[C@H](c1ccccn1)N2 | / | / | -0.4 | 2.3 | / | 86.3* | 50.4* | 85.2*
CCN(CC)c1ccc2cc(C(C)=O)c(=O)oc2c1 | -20.7 | 0.0 | -0.4 | 0.5 | -32.1 | -138.4 | / | /
O=C(Cc1cnn(-c2ccccc2)c1)c1ccc(O)c(O)c1O | -1.0 | -2.0 | -4.2 | 0.6 | 38.9 | 64.0* | 13.6 | 39.6
C=CCNC(=O)C(C#N)c1nc2ccccc2nc1N1CCCCCC1 (stereo not given) | -70.9 | 3.0 | 1.0 | 2.1 | 14.5 | 70.6* | 31.8* | 31.6
SMILES | Mcl1-Bid inh | Mcl-1 Bim block | TNF death inh | L929 necroptosis | Mcl1-Noxa inh | MCL1-BIM inh | Bcl-xL conf | MCL1 inh confirm
COc1cccc(NC(=O)CCS(=O)(=O)c2ccc3c(c2)oc(=O)n3C)c1 | / | / | / | / | / | -2.5 | / | /
O=C(O)c1ccccc1-c1nnc2c(Cl)cc(C(F)(F)F)cn12 | / | / | / | / | / | 1.5 | / | /
Cc1ccccc1CN1CCN(Cc2cc(=O)c3ccccc3[nH]2)CC1CCO (stereo not given) | / | / | / | / | / | 13.1 | / | /
CC1Oc2ccccc2C=C1/C=N\NC(=O)c1cccnc1 (stereo not given) | -5.9 | / | -0.1 | 0.3 | 22.9 | -6.8 | / | /
COC(=O)CN(c1ccccc1C)S(C)(=O)=O | -14.8 | 2.0 | -0.8 | -0.1 | -4.4 | 82.6* | 12.9 | 9.4
CC(=O)Oc1cc2cccc(OC(C)=O)c(=O)c2c(OC(C)=O)c1OC(C)=O | -54.6 | 3.0 | -4.3 | -1.3 | 65.8* | 104.8* | 29.2 | 35.6
COCCN(C(=O)CSc1n[nH]c(-c2ccccc2)n1)c1c(N)n(Cc2ccccc2)c(=O)[nH]c1=O | / | / | / | / | / | -10.4 | / | /
CCOC(=O)C1Nc2ccc(C)cc2C2C=CCC12 (stereo not given) | / | / | / | / | / | 50.8* | 4.0 | 3.0
O=C(Cc1ccccc1)NCC(=O)N/N=C/c1cccnc1 | -25.5 | / | 0.7 | 0.7 | 27.1 | 3.6 | / | /
CCC(=O)OC1(C)C(=O)C=C2C=C(CCCC(=O)OC)OC=C2C1=O (stereo not given) | / | / | / | / | / | 85.6* | 41.3* | 74.9*
COCCNC(=O)NC(=O)CN1CCCc2ccccc21 | -21.1 | -1.0 | -0.4 | 0.4 | 12.2 | 73.5* | 6.9 | 12.2
COc1ccc(NC(C)=O)cc1S(=O)(=O)N1CCn2cccc2C1C (stereo not given) | / | / | / | / | / | 7.8 | / | /
COc1ccccc1NC(=O)CN1CCSc2ccccc21 | -38.7 | 0.0 | -0.2 | -0.2 | 6.1 | 8.7 | / | /
Cc1ccc(CN2CC[C@H]3C=CCc4cccc(c43)C2)cc1 | / | / | / | / | / | 4.9 | / | /
Cc1cccc(NS(=O)(=O)c2ccc(OCC(=O)N3CCCC3)cc2)c1 | / | / | / | / | / | 5.9 | / | /
O=C(/C=C/Nc1ccc(F)c(Cl)c1)c1ccco1 | -49.0 | 0.0 | -1.9 | 0.3 | -6.4 | -6.1 | / | /

Assay outcomes (PubChem)
